Assay outcomes: PubChem, National Center for Advancing Translational Sciences (NCATS)
In the library only some 2.8% were active in any assay of this set; here they are far more common.
GLP1R ag = qHTS of GLP-1 Receptor Agonists; Glucagon-like peptide 1 receptor (Homo sapiens), P43220; HEK293 GLP-1R CRE-luciferase, luminescence, 4-6 h; cells express a hypersensitive GLP-1R form; Potency, µM (doses to about 45.6 µM), inactives show top-dose activation, actives largely listed as activators; 0.007% of 380,000 active; AID 624172, 2012; also: % of control where 0% means no effect
Target sequence (P43220 whole entry, looked up): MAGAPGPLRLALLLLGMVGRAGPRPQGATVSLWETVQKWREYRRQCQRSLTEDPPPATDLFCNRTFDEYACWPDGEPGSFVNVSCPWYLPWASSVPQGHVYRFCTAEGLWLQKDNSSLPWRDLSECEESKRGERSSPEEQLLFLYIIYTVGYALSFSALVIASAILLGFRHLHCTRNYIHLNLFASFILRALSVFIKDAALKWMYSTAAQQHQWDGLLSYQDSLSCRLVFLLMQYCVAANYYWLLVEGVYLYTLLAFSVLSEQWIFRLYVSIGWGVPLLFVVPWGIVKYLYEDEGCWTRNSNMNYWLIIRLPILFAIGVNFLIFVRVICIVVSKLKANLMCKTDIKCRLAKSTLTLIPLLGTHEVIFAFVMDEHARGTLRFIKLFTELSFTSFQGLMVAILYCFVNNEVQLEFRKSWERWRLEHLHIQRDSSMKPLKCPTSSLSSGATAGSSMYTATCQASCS
Mito fusion act = qHTS Assay for Small Molecule Inhibitors of Mitochondrial Division or Activators of Mitochondrial Fusion; 0.23% of 320,000 active; S. cerevisiae fusion-defective mutant growth rescue, CellTiterGlo 48 h; Potency, µM (titrated, usually from 46.1 µM), without a hit: at the highest dose growth rescue (activation), hits mostly activators; also: % of control where 0% means no effect; nearly all actives have a fitted effect of over 45% in size
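S. cerevisiae fusion-defective temperature-sensitive mutants (e.g. fzo1-1, mgm1-5) grown 48 h at 37C in YPEG (ethanol/glycerol non-fermentable) medium with 23 nl compound per well; growth rescue read as CellTiterGlo luminescence.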
GLP-1R inv ag = qHTS of GLP-1 Receptor Inverse Agonists (Inhibition Mode). HEK293 GLP-1R CRE-luciferase, luminescence, 24 h; GLP-1R form is constitutively active. 1.6% of 410,000 active. Potency, µM (doses to about 38.3 µM), inactives show top-dose activity change, negative = inhibition, hits mostly inhibitors. AID 624417, 2012. Glucagon-like peptide 1 receptor (Homo sapiens), P43220; also: % is scaled to controls: 0 for no effect and ±100 for the full control effect; nearly all actives have a fitted effect of over 55% in size
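HEK293 cells stably co-expressing constitutively active GLP-1R and a cAMP-responsive luciferase reporter were seeded in DMEM with 10% Nu serum, given compounds after 12 h, and incubated 24 h at 37 deg C. Luminescence was then read.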
BRCA1 expr act = qHTS Assay to Identify Small Molecule Activators of BRCA1 Expression; Potency, µM (titrated, usually from 46.1 µM), for the others: top-dose activation, hits mostly activators; MCF7-BRCA1-FFLuc reporter, luminescence, 48 h; response scale: scaled: vehicle 0%, 10 µM genistein 100%; 1.1% of 380,000 active; AID 624202, 2012; also: nearly all actives have a fitted effect of over 80% in size
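48 h compound treatment of MCF7-BRCA1-FFLuc cells (phenol-red free MEM, 37 °C), then 15 min with luciferase substrate and luminescence imaging.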
GLP1R cytotox = qHTS of GLP-1 Receptor Inverse Agonists: Cytotox Screen; 0.13% of 410,000 active; HEK293 cAMP-luciferase reporter cells, luminescence, 24 h; Potency, µM (top dose mostly 38.3 µM), inactives show at the top dose activity change, negative = inhibition, usual class: inhibitors; AID 624418, 2012;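 also: loss of luciferase light is scored as toxicity; % is scaled to controls: 0 for no effect and ±100 for the full control effect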
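Here, cytotoxicity is scored as loss of luminescence. The MLSMR collection was tested on cells seeded in medium containing 10% Nu serum, with a 24 hr compound exposure preceded by 12 hours of culture.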
Numbers without * were called inactive; [ ] = another dose, or the depositor's remark. Calls follow the shape of the dose curve; as a rule, active = well fitted curve in the direction sought with a large enough effect; inconclusive = small, poorly fitted or top-dose-only effect, or another doubt; inactive = no such curve, though single readings can be large; an effect the other way counts as inactive or inconclusive. Potency is read from the fitted curve at half-maximal effect.

What do the screens show for `COc1ccc(CNCCc2ccc(Cl)cc2)c(OC)c1OC`?
GLP1R ag: -6.9%; Mito fusion act: -7.7%; GLP-1R inv ag: inconclusive; BRCA1 expr act: -13.8%; GLP1R cytotox: -21.1%

Results for CN1[C@@H]2CC[C@H]1CC(OC1c3ccccc3CCc3ccccc31)C2 (stereo partly specified) ?
GLP1R ag: -1.4%; Mito fusion act: 6.1%; GLP-1R inv ag: 2µM*; BRCA1 expr act: -7.2%; GLP1R cytotox: inconclusive

What do the screens show for `CC1CCCC(C)N1/N=C/c1c[nH]c2ccc(Br)cc12` (stereo unspecified)?
GLP1R ag: -35.7%; Mito fusion act: -10.6%; GLP-1R inv ag: inconclusive; BRCA1 expr act: -45.6%; GLP1R cytotox: inconclusive

What do the screens show for `Cc1ccc(C(O)(c2ccc(C)c(C)c2)C2CN3CCC2CC3)cc1C` (stereo unspecified)?
GLP1R ag: 2.9%; Mito fusion act: -28.5%; GLP-1R inv ag: inconclusive; BRCA1 expr act: -78.0%; GLP1R cytotox: inconclusive

Results for C#CC1(OC(=O)c2ccccc2)CC(C)N(C)CC1C (stereo unspecified) ?
GLP1R ag: -0.4%; Mito fusion act: -4.2%; GLP-1R inv ag: inconclusive; BRCA1 expr act: 3.7%; GLP1R cytotox: -2.2%

What do the screens show for `Cc1ccc(-n2c(/C=C/c3ccc(Br)s3)nc3ccccc3c2=O)cc1C`?
GLP-1R inv ag: 11.2µM*; GLP1R cytotox: -3.1%

What do the screens show for `COC(=O)NC(NC(=S)Nc1ccc([N+](=O)[O-])cc1)C(Cl)(Cl)Cl` (stereo unspecified)?
GLP1R ag: -35.8%; Mito fusion act: -2.7%; GLP-1R inv ag: 11.2µM*; BRCA1 expr act: -75.5%; GLP1R cytotox: inconclusive

How did COC(=O)C1=C(c2ccc(OC(F)(F)F)cc2)C[C@@H]2CC[C@H]1N2C(=O)NCC1CC1 do in these assays?
GLP1R ag: 5.8%; Mito fusion act: 13.2%; GLP-1R inv ag: 10µM*; BRCA1 expr act: -7.1%; GLP1R cytotox: -19.1%

What do the screens show for `CN(C)CCCNC(=S)Nc1ccc(-c2ccccc2)cc1`?
GLP1R ag: 0.1%; Mito fusion act: 2.5%; GLP-1R inv ag: 11.2µM*; BRCA1 expr act: -28.2%; GLP1R cytotox: inconclusive

Results for COc1cc(/C=C2\SC(=S)N(CCC(=O)N3CCCCC3)C2=O)cc(OC)c1OC ?
GLP1R ag: 5.1%; Mito fusion act: -1.3%; GLP-1R inv ag: 10µM*; BRCA1 expr act: -71.2%; GLP1R cytotox: inconclusive

Results for O=c1c2ccccc2nc(/C=C/c2cccnc2)n1Cc1ccccc1 ?
GLP1R ag: 9.7%; Mito fusion act: inconclusive; GLP-1R inv ag: 5.01µM*; BRCA1 expr act: 0.0%; GLP1R cytotox: -22.2%

How did O=C(Nc1ccccn1)NC12CC3CC(CC(C3)C1)C2 do in these assays?
GLP1R ag: 2.1%; Mito fusion act: 15.6%; GLP-1R inv ag: 1.41µM*; BRCA1 expr act: 3.0%; GLP1R cytotox: -16.5%

Results for CN1C(=O)CN=C(c2ccc[nH]2)c2cc(Cl)ccc21 (tested in a mixture with another compound) ?
GLP1R ag: 0.3%; GLP-1R inv ag: -2.9%; BRCA1 expr act: -17.9%; GLP1R cytotox: 2.0%

Results for Cc1ccc(NC(=O)c2ncn(CCCNCCN3CCOCC3)n2)cc1C ?
GLP1R ag: -1.4%; GLP-1R inv ag: 6.1%; BRCA1 expr act: 11.3%; GLP1R cytotox: 18.1%

Results for CCCCc1ccc(C2C3=C(CC(C)(C)CC3=O)NC3=C2C(=O)c2ccccc23)cc1 (stereo unspecified) ?
GLP1R ag: -1.9%; Mito fusion act: -0.5%; GLP-1R inv ag: 3.55µM*; BRCA1 expr act: -77.0%; GLP1R cytotox: inconclusive

How did COc1ccc2c(c1)C13CCN(C)C(C2)C1CCC1(C3)OCCO1 (stereo unspecified) do in these assays?
GLP1R ag: -4.6%; GLP-1R inv ag: -0.8%; BRCA1 expr act: -1.2%; GLP1R cytotox: 12.2%

What do the screens show for `COc1ccc2sc(-c3ccc(N(C)C)cc3)c(C#CCCO)c2c1`?
GLP1R ag: 23.6%; Mito fusion act: inconclusive; GLP-1R inv ag: 6.8%; BRCA1 expr act: -77.5%; GLP1R cytotox: 48.2%

Results for CC(=O)O[C@H]1CC[C@@]2(C)C(=CC[C@@H]3[C@@H]2CC[C@]2(C)C(=O)CC[C@@H]32)C1 ?
GLP1R ag: 20.2%; Mito fusion act: 14.1µM*; GLP-1R inv ag: 8.8%; BRCA1 expr act: 1.6%; GLP1R cytotox: 3.6%

Results for Cc1ccc(C(=O)N/N=C/c2ccc(-c3cccc(Cl)c3)o2)cn1 ?
GLP1R ag: -3.7%; Mito fusion act: -5.8%; GLP-1R inv ag: 7.94µM*; BRCA1 expr act: -68.6%; GLP1R cytotox: inconclusive

How did CCN(CC)CCNCC(=O)Nc1ccc(Cl)cc1C(=O)c1ccccc1 do in these assays?
GLP1R ag: -1.8%; Mito fusion act: -7.7%; GLP-1R inv ag: inconclusive; BRCA1 expr act: -10.8%; GLP1R cytotox: -3.9%

What do the screens show for `O=C(Nc1ccc(Cl)c(C(F)(F)F)c1)NC1CC2CCCC(C1)N2C1CC1` (stereo unspecified)?
GLP1R ag: -9.5%; GLP-1R inv ag: 3.16µM*; BRCA1 expr act: -65.1%; GLP1R cytotox: inconclusive

How did CC1=Nc2cc(C(=O)N3CCC4(CC3)OCCO4)ccc2Sc2ccc(Cl)cc21 do in these assays?
GLP1R ag: 13.5%; Mito fusion act: 15.8µM*; GLP-1R inv ag: -18.8%; BRCA1 expr act: -21.0%; GLP1R cytotox: -8.2%

Results for O=C1NC(=S)NC(=O)C1=Cc1ccc(OCc2ccccc2)cc1 ?
GLP1R ag: -1.4%; GLP-1R inv ag: -12.4%; BRCA1 expr act: 12.6µM*; GLP1R cytotox: 11.8%

What do the screens show for `O=C(CCOc1cccc(Br)c1)Nc1ccc(F)c(S(=O)(=O)N2CCOCC2)c1`?
GLP1R ag: 7.4%; Mito fusion act: 4.4%; GLP-1R inv ag: 10µM*; BRCA1 expr act: -59.6%; GLP1R cytotox: inconclusive

What do the screens show for `COC(=O)C1=C(c2cc3ccccc3o2)C[C@@H]2CC[C@H]1N2C(=O)NCc1ccc(F)cc1`?
GLP1R ag: 2.7%; GLP-1R inv ag: 11.2µM*; BRCA1 expr act: -40.4%; GLP1R cytotox: -2.2%

Results for CCC(C)NC(=O)c1c(N)n(CC2CCCO2)c2nc3ccccc3nc12 (stereo unspecified) ?
GLP1R ag: 10.5%; Mito fusion act: 15.5%; GLP-1R inv ag: 7.94µM*; BRCA1 expr act: -27.8%; GLP1R cytotox: inactive

Results for CCc1cc(C(=O)N2CCN(c3ccccc3OC)CC2)sc1C ?
GLP1R ag: 13.3%; Mito fusion act: 14.7%; GLP-1R inv ag: inconclusive; BRCA1 expr act: -25.2%; GLP1R cytotox: inconclusive
